Hits are enriched below; roughly 19% of the tested compounds scored in any of these assays.
TGFb inhibitor: qHTS for Inhibitors of TGF-b; HepG2 CAGA-GFP TGF-b/SMAD3 reporter, GFP fluorescence, 18 h; TGF-beta stimulated, 500 pg/mL final; Potency, µM (titrated, usually from 46.1 µM), without a hit: at the highest dose activity, negative = inhibition, most hits filed as inhibitors; 410,000 compounds, 1.2% hits; AID 588855, 2011; further: potency means the concentration at half of the fitted maximal effect; on the % scale 0 is the no-effect control and ±100 the full control effect; nearly all actives have a fitted effect of over 65% in size
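Inhibition was scored as loss of TGF-beta-induced (500 pg/mL final, 18 hours, 37 degrees C) GFP in HEPG2 cells carrying a CAGA-GFP reporter, in DMEM with 1% FBS. Well GFP was summed per cell; Activity was normalised to unstimulated and stimulated DMSO wells, then concentration-response fitting.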
TDP1 cell noCPT: qHTS for Inhibitors of human tyrosyl-DNA phosphodiesterase 1 (TDP1): qHTS in cells in absence of CPT | DT40 Tdp1-/- hTDP1 cells, no CPT, ATP luminescence, 48 h | Potency, µM (top dose mostly 46.2 µM), without a hit: at the highest dose activity change, negative = growth inhibition, usual class: inhibitors | 420,000 compounds, 15% hits; further: potency means the concentration at half of the fitted maximal effect; on the % scale 0 is the no-effect control and ±100 the full control effect; nearly all actives have a fitted effect of over 55% in size
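Readout: luminescence from CellTiter-Glo after 30 min in the dark at RT. Cells: DT40 Tdp1-/- with stable hTDP1, 400/well. Exposure: compounds alone, ≥48 hr, 37 °C.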
HepG2 viability: qHTS for Inhibitors of TGF-b: Cytotox Counterscreen | HepG2 CAGA-GFP viability, ATP luminescence, 18 h | Potency, µM (doses to about 46.1 µM), for inactives: at the highest dose activity change, negative = cytotoxicity, hits mostly cytotoxic | 410,000 compounds, 0.76% hits; further: potency means the concentration at half of the fitted maximal effect
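CellTiter-Glo luminescence gave cytotoxicity after 18 hours at 37 degrees C. The cells were HepG2 CAGA-GFP in 1% FBS DMEM, stimulated with 500 pg/mL TGF-beta after compound addition. %Activity was normalised to no-cell wells (complete cell-killing) and DMSO (no toxicity), and curves were fitted and classified.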
IL1B secr inh: qHTS for Inhibitors of Inflammasome Signaling: IL-1-beta AlphaLISA Primary Screen; THP-1 LPS/ATP IL-1B secretion, AlphaLISA, 16 h; hits give low values; activity change, % at 57.5 µM; 360,000 compounds, 4.7% hits; AID 743279, 2014; in the data active means activity change below about -50%; inconclusive means mostly about -30% to -49%; further: on the % scale 0 is the no-effect control and ±100 the full control effect
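Secreted IL-1B measured by AlphaLISA bead assay after 16 h compound exposure of THP-1 cells; compounds (final up to 57.5 uM) added 1 h before LPS (250 ng/mL) and ATP (1.25 mM) stimulation; lower signal means less secretion.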
DT40 TDP1 CPT: qHTS for Inhibitors of human tyrosyl-DNA phosphodiesterase 1 (TDP1): qHTS in cells in presence of CPT. chicken DT40 Tdp1-/-;hTDP1 cells + 20 nM CPT, ATP luminescence, 48 h. 420,000 compounds, 12% hits. Potency, µM (top dose mostly 46.2 µM), for inactives: at the highest dose activity change, negative = growth inhibition, hits mostly inhibitors; further: potency means the concentration at half of the fitted maximal effect; on the % scale 0 is the no-effect control and ±100 the full control effect; nearly all actives have a fitted effect of over 55% in size
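Chicken DT40 Tdp1-/- cells stably complemented with human TDP1 were seeded at 400 cells/well in medium containing 20 nM camptothecin, exposed to pin-transferred compounds, and grown at 37 °C for at least 48 hr. Viability was read as ATP luminescence.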
S-ASM inh: Inhibitors of Secretory Acid Sphingomyelinase (S-ASM): qHTS; placental ASM, HMU-PC fluorogenic substrate, 60 min; Sphingomyelin phosphodiesterase (Homo sapiens), P17405; AID 504937, 2011; Potency, µM (series often up to 57.5 µM), without a hit: at the top dose activity change, negative = inhibition, hits mostly inhibitors; 340,000 compounds, 0.006% hits; further: potency means the concentration at half of the fitted maximal effect
Target sequence (P17405 47-631 limits assumed): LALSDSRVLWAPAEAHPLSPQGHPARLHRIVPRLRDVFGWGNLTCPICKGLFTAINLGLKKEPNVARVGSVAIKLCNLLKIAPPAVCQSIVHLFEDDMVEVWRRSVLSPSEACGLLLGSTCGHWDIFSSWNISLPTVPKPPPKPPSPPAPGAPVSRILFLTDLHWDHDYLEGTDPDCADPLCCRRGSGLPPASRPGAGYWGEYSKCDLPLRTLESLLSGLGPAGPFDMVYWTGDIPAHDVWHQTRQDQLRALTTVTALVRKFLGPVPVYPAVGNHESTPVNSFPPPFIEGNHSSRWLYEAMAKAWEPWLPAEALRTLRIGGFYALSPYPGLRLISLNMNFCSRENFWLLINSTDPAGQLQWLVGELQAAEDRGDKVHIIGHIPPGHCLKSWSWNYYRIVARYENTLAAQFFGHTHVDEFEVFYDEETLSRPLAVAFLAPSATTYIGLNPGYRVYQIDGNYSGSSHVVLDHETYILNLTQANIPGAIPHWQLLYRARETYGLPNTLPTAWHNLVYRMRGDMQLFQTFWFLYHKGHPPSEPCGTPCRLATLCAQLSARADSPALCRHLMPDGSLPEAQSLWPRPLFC
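Steps: dispense placental human ASM, pin compound, wait 10 min at room temperature, add HMU-PC0 substrate at 9 uM final, incubate 60 min at 37 °C, add stop solution raising pH to 10, read fluorescence.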
Active calls of the source: *; ? = inconclusive; · = no result shown. Unless noted, the call rests on the fitted dose curve; in most records, active means well fitted curve in the direction sought with a large enough effect; inconclusive means small, poorly fitted or top-dose-only effect, or another doubt; inactive means no such curve, though single readings can be large; an effect the other way counts as inactive or inconclusive.

SMILES | TGFb inhibitor | TDP1 cell noCPT | HepG2 viability | IL1B secr inh | DT40 TDP1 CPT | S-ASM inh
O=[N+]([O-])c1ccc(/C=N\NS(=O)(=O)c2ccc(F)cc2)o1 | ? | ? | -5% | -29 | 15µM* | 0%
COc1ccc(N2CC(c3nc(-c4cc(OC)c(OC)c(OC)c4)no3)CC2=O)cc1Cl (stereo not drawn) | 6% | 16µM* | -2% | · | ? | ·
CC(=O)N1CCCc2cc(S(=O)(=O)N3CCC(C(=O)NCCC(C)C)CC3)ccc21 | -6% | -7% | -17% | · | 9% | ·
COc1cccc(C=NNc2nc3ccccc3s2)c1OC | -4% | ? | -9% | 25 | 2% | 9%
CC(C)NC(=S)N=Nc1c(O)[nH]c2ccc([N+](=O)[O-])cc12 | ? | ? | -28% | 32 | ? | -10%
CN(C)CCCNc1nc(-c2ccccc2)nc2ccccc12 | -1% | -15% | -32% | ? | 27% | 3%
Cc1ccnc(NC(=O)c2ccc(S(=O)(=O)N3CCCC3)cc2)c1 | -1% | -2% | 4% | 2 | 1% | 1%
Nc1ncnc(N)c1N=Nc1ccccc1 | -23% | 3.3µM* | -42% | -60* | 23µM* | -8%
CC(O)CNc1nc2sc3c(c2c(=O)n1Cc1ccco1)CCCCC3 (stereo not drawn) | 0% | ? | -30% | -21 | -24% | -12%
COc1ccc2nc(NC(=O)C3CC(=O)N(c4ccccc4)C3)sc2c1 (stereo not drawn) | -2% | ? | -4% | -57* | -18% | -11%
Cc1ccc(S(=O)(=O)N2[C@H](CC(=O)c3ccccc3)OC[C@@H]2C(C)C)cc1 | · | ? | · | 1 | ? | ·
c1ccc2c(c1)oc1c(N3CCN(Cc4ccc5c(c4)OCO5)CC3)ncnc12 | ? | 23µM* | -43% | -27 | 23µM* | 1%
CCC(C)Oc1ccccc1C1CC(=O)NC2=C1C(=O)CCC2 (stereo not drawn) | 13% | ? | 5% | 61 | 26µM* | 3%
CCOC(=O)c1c(NC(=O)OC)sc2c1CCC2 | 10% | -1% | -1% | 7 | -9% | -7%
Cc1ccc(/C=N/NC(=O)CN2CCN(Cc3ccccc3)CC2)o1 | -20% | -4% | -9% | -12 | -13% | -1%
NC(=O)c1cccc(Nc2nc(C(N)CCc3ccccc3)cs2)n1 (stereo not drawn) | 5% | 2.9µM* | -38% | 0 | 2.1µM* | ·
CC(C)C[C@@H](CN1CCC[C@H]1CN1C(=O)C(=O)NC[C@@H]1Cc1ccccc1)N1C[C@H](Cc2ccc(O)cc2)N(CC2CCCCCC2)C(=O)C1=O | · | 23µM* | · | -76* | 23µM* | ·
COc1ccc(NC(=O)C(=O)NCCN2CCN(C(=O)c3ccc(C(C)(C)C)cc3)CC2)cc1 | -14% | 16µM* | 3% | 18 | 16µM* | 4%
COc1cccc(NC(=O)CN(C)CC(=O)Nc2ccc(C)c([N+](=O)[O-])c2)c1 | -8% | 10µM* | 14% | -3 | ? | -5%
CCN1C(=O)CSc2ccc(C(=O)NCc3ccccc3)cc21 | 1% | 3% | 1% | 13 | -26% | 0%
N=c1ncn(C2OC(CO)C(O)C2O)c2nc(Br)[nH]c12 (stereo not drawn) | -8% | ? | 3% | -26 | -1% | ·
CCC(C(=O)OCC(=O)C1(O)CCC2C3CCC4=CC(=O)CCC4(C)C3C(O)CC21C)C(C)C (stereo not drawn) | ? | 16µM* | 1% | -27 | 9.2µM* | 0%

High-throughput results: PubChem BioAssay, National Center for Advancing Translational Sciences (NCATS)
